The supplement of paper PMC10849652
About 7,900 targets were measured; listed, in parts, are those with a hit and a random draw of the rest. About 0.6% of all pairs of compound and target were hits.

Key:
Assay in all cases: log2 fold change, soluble protein after heating vs DMSO (PISA); higher = thermal stabilisation; K562 cells, 10 uM, 30 min; active = over 0.2 and 3.5 SD of the protein, either way, in both replicates (recomputed)
[1] = compound: C1=CC=C(C=C1)[C@H](COC2=CC3=C(C=C2)NC(=O)N3)NC(=O)C4=CC=CN(C4=O)CC5=CC(=C(C=C5)F)F
In short: (§1)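 K562 cells at 2×10^6 cells/mL were exposed to 10 μM compound for 30 min, then aliquots were heated for 3 min across 48°C-58°C, pooled, and extracted in PBS containing 0.5% NP-40 at 4°C. The supernatant after 21,000xg for 90 min was taken as soluble protein and measured by TMTpro 16plex LC-MS/MS with channel sums equalised. Thermal stability is reported relative to control samples, with values from duplicates. Fold changes are given on a log2 scale.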

[2] = compound: CC1=C(SC2=C1C(=N[C@H](C3=NN=C(N32)C)CC(=O)N)C4=CC=C(C=C4)Cl)C
In short: as §1

[3] = compound: CC1=C2C(=CC=C1)N=C(N(C2=O)C3=CC=CC=C3C)CN4C=NC5=C(N=CN=C54)N
In short: as §1

[4] = compound: Cc1sc2c(c1C)C(c1ccc(Cl)cc1)=N[C@@H](CC(=O)OC(C)(C)C)c1nnc(C)n1-2
In short: as §1

[5] = compound: c1ccc([C@@H]2C[C@H]2NC2CCNCC2)cc1
In short: as §1

Measured: log2 fold change

PLK1 (UniProt P53350)
Chain of UniProt P53350 (P53350 whole entry, looked up): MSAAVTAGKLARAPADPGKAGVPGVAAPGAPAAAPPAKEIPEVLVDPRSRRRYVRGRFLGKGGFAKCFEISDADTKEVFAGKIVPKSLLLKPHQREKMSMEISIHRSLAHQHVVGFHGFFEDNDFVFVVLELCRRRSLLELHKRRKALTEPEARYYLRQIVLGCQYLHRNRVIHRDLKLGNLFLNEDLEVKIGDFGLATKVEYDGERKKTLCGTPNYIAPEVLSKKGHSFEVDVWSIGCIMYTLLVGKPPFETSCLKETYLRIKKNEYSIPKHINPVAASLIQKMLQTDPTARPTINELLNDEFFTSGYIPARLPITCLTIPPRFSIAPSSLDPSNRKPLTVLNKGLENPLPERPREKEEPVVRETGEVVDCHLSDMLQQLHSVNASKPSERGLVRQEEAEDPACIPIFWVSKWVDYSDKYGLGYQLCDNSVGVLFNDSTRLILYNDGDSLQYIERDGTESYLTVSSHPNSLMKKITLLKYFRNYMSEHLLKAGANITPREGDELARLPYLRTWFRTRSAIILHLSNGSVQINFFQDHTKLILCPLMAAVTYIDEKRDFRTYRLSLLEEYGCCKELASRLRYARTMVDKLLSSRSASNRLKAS
inactive: [1] 0.02 | [2] 0.037 | [3] 0.019 | [4] -0.012 | [5] 0.007

POLR2M (UniProt P0CAP2)
Chain of UniProt P0CAP2 (P0CAP2 whole entry, looked up): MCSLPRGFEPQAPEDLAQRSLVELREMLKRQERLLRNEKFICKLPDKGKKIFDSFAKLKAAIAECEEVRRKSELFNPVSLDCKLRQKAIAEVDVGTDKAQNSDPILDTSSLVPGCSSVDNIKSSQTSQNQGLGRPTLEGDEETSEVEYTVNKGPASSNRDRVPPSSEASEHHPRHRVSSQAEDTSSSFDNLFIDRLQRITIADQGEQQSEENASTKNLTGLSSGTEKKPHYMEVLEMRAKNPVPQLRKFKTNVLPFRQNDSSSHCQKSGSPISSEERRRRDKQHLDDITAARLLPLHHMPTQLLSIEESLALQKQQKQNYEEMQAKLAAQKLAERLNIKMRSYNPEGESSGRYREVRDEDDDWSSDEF
inactive: [1] -0.021 | [2] 0.096 | [3] 0.045 | [4] 0.004 | [5] -0.062

PPT2 isoform 3 (UniProt Q9UMR5)
Chain of UniProt Q9UMR5 (Q9UMR5 whole entry, looked up): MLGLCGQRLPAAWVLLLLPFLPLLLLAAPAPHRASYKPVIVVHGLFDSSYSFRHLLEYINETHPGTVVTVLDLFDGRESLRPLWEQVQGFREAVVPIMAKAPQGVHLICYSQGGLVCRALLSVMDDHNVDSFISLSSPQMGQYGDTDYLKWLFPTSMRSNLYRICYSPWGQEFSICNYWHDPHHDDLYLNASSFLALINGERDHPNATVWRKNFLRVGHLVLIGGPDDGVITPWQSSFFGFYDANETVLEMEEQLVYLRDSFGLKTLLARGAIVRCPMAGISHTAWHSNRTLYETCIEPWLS
inactive: [1] 0.015 | [2] -0.062 | [3] -0.011 | [4] -0.053 | [5] 0.03

PSMC5 (UniProt P62195)
Chain of UniProt P62195 (P62195 whole entry, looked up): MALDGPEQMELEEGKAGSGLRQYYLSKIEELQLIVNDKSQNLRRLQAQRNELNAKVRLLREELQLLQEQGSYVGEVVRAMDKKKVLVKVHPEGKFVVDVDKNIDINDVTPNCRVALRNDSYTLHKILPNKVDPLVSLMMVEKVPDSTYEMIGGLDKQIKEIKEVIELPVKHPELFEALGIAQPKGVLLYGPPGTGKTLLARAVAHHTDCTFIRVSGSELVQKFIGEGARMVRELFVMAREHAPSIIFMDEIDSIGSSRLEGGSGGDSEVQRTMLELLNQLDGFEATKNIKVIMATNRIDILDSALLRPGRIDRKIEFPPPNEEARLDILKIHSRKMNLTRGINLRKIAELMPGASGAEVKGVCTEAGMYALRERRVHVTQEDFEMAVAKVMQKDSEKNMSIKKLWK
inactive: [1] 0.017 | [2] -0.087 | [3] -0.045 | [4] 0.006 | [5] 0.01

PLSCR1 (UniProt O15162)
Chain of UniProt O15162 (O15162 whole entry, looked up): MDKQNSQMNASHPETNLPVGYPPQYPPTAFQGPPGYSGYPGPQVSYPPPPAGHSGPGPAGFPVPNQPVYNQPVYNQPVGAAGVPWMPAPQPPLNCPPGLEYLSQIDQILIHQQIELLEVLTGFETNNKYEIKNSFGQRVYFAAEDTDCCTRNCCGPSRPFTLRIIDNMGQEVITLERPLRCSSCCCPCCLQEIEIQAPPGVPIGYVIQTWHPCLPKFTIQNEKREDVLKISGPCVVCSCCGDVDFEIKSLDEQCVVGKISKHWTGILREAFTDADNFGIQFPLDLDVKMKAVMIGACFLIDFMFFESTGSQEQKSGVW
inactive: [1] 0.017 | [2] 0.036 | [3] -0.016 | [4] -0.051 | [5] 0.055

PMM2 (UniProt O15305)
Chain of UniProt O15305 (O15305 whole entry, looked up): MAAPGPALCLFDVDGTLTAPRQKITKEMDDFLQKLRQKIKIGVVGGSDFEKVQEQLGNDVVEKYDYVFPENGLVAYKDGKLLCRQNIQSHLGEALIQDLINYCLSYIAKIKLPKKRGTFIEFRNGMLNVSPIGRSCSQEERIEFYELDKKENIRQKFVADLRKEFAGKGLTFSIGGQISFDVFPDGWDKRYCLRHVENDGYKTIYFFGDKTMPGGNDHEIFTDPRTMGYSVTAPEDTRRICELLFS
inactive: [1] 0.003 | [2] 0.046 | [3] -0.027 | [4] 0.06 | [5] 0.009

PDE12 (UniProt Q6L8Q7)
Chain of UniProt Q6L8Q7 (Q6L8Q7 whole entry, looked up): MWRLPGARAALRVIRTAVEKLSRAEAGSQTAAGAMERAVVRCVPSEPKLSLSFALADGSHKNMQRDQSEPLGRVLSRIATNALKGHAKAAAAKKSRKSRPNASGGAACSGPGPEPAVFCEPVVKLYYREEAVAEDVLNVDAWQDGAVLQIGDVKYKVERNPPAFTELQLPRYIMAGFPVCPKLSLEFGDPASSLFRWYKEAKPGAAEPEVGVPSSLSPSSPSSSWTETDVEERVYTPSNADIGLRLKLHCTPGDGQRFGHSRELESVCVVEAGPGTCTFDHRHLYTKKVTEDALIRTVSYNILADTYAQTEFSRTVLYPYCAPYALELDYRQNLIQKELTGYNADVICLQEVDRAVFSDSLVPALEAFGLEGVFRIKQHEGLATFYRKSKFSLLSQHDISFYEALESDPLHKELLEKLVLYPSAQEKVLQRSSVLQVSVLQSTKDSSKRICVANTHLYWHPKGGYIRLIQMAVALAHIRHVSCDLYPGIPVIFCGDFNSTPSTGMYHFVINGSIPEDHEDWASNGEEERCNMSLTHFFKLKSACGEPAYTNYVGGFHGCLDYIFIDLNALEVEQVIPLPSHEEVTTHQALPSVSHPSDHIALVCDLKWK
inactive: [1] -0.003 | [2] 0.059 | [3] 0.12 | [4] -0.05 | [5] -0.094

PAK4 (UniProt O96013)
Chain of UniProt O96013 (O96013 whole entry, looked up): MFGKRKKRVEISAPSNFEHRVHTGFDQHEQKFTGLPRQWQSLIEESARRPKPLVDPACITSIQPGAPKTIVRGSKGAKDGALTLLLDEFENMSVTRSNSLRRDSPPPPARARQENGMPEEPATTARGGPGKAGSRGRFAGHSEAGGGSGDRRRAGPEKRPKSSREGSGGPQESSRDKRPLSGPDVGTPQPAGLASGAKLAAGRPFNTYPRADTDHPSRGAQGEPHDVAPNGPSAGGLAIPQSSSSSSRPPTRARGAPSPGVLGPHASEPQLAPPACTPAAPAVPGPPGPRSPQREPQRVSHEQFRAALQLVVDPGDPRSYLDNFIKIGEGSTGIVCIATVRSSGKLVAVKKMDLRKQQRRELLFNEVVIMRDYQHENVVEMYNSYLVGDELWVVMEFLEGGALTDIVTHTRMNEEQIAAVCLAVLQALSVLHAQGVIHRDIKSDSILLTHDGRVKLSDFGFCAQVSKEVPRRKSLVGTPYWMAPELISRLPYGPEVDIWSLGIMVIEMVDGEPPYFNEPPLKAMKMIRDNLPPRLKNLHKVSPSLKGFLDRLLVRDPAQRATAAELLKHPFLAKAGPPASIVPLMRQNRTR
inactive: [1] -0.005 | [2] 0.045 | [3] 0.102 | [4] -0.02 | [5] -0.016

PGGHG (UniProt Q32M88)
Chain of UniProt Q32M88 (Q32M88 whole entry, looked up): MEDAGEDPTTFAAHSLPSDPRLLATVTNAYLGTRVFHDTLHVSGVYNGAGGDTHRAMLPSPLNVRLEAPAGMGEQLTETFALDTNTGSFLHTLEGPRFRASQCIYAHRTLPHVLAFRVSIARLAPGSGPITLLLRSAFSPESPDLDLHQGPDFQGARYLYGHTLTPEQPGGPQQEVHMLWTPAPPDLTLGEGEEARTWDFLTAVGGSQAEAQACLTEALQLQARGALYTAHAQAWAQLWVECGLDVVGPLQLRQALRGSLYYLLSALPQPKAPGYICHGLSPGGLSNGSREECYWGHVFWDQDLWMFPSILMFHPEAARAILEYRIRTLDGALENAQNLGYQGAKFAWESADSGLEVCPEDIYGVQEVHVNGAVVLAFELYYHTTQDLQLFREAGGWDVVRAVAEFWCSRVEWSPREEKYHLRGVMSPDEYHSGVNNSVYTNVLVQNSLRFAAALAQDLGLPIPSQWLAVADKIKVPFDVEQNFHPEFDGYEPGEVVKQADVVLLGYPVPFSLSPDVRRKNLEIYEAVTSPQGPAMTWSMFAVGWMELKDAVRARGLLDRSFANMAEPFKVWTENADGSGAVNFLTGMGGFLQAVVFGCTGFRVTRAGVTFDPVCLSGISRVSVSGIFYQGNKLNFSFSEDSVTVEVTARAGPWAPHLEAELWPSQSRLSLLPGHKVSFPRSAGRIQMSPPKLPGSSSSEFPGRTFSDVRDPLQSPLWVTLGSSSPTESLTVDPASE
inactive: [1] -0.052 | [2] -0.09 | [3] -0.088 | [4] -0.084 | [5] 0.213
